High-throughput results as filed in PubChem BioAssay.
Most compounds without a hit are left out; they make up all but 3.7% or so of the library.
Sm TGR inh: qHTS Assay for the Inhibitors of Schistosoma Mansoni Peroxiredoxins. Potency, µM (highest dose often 114 µM), for the others: at the highest dose activity change, negative = inhibition, most hits filed as inhibitors. Schistosoma mansoni thioredoxin glutathione reductase (TGR), Q962Y6. AID 485364, 2010. purified TGR, DTNB reduction, TNB absorbance 405 nm. 360,000 compounds, 3% hits; note: nearly all actives have a fitted effect of over 60% in size
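TGR 20 nM + NADPH 100 uM (dispensed conc.), cpd preinc 15 min RT; start with NADPH (500 uM addition) then DTNB (15 mM addition). Kinetic TNB absorbance, 405 nm filter. Four-parameter Hill fit across titration.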
FMDV antiviral: High Throughput Screening for Foot and Mouth Disease Virus Antivirals. FMDV antiviral cell-based qHTS. Potency, µM (top dose mostly 57.9 µM), inactives show at the top dose activity change, negative = inhibition, most hits filed as inhibitors. 410,000 compounds, 1.2% hits. AID 1159524, 2015; calls by dose curve; tested in HEK293T cells; note: read-out not given here; nearly all actives have a fitted effect of over 45% in size
Tb PYK inh: qHTS of Trypanosoma Brucei Inhibitors. pyruvate kinase (Trypanosoma brucei), Q57TT1. TbPYK enzyme, Kinase-Glo Plus ATP luminescence, 45 min. Potency, µM (top dose mostly 76.8 µM), inactives show top-dose activity, negative = inhibition, usual class: inhibitors. 410,000 compounds, 0.12% hits. AID 624173, 2012; note: nearly all actives have a fitted effect of over 50% in size
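T. brucei PYK with substrate was exposed to pin-transferred compounds across a concentration series, then started with 130 uM ADP (final). After 45 min at room temperature, Kinase-Glo Plus luminescence was read, normalized and curve-fitted.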
RE007 growth inh: qHTS Assay for Inhibitors of the HIV-1 protein Vpr | S. pombe RE007 Vpr strain, BacTiter-Glo ATP luminescence, 24 h | Potency, µM (highest dose often 92.2 µM), for inactives: at the top dose activity change, negative = less growth, usual class: inhibitors | 360,000 compounds, 0.21% hits; active = well fitted falling curve with a large enough effect; inconclusive = small, poorly fitted or top-dose-only effect; inactive = no such curve, though single readings can be large or run the other way; note: nearly all actives have a fitted effect of over 50% in size
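Fission yeast strain RE007, carrying one chromosomally integrated HIV-1 vpr copy, was seeded at OD 0.01 in PMG+AL medium with 23 nL pinned compound. After 24 h at 30 °C and 99% humidity, viability was read by BacTiter-Glo luminescence.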
Starred values were filed as active, the others as inactive; ? = inconclusive; . = no result given; [ ] = remark or other dose. Unless noted, calls come from the whole dose curve; as a rule, active = well fitted curve in the direction sought with a large enough effect; inconclusive = small, poorly fitted or top-dose-only effect, or another doubt; inactive = no such curve, though single readings can be large; an effect the other way counts as inactive or inconclusive. % is set by controls: 0 for no effect and ±100 for the full control effect; potency is the fitted concentration of half-maximal effect.

SMILES	Sm TGR inh	FMDV antiviral	Tb PYK inh	RE007 growth inh
O=C(c1ccc(S(=O)(=O)N2CCCCC2)cc1)N1CCN(CCN2C(=O)c3cccc4cccc(c34)C2=O)CC1	12%	16µM*	-5%	-13%
Cc1nc(C)c(C(=O)C2=C(O)C(=O)N(CCN3CCOCC3)C2c2ccco2)s1 (stereo not drawn)	28µM*	0%	?	2%
COc1ccc(Nc2nc(-c3cccc([N+](=O)[O-])c3)nc3ccccc23)cc1	9%	40µM*	-1%	-10%
COC1=C(Nc2ccccc2OC)C(=O)c2ccccc2C1=O	?	-2%	1%	1%
COc1ccc(-c2csc3ncnc(N4CCN(c5ccccc5)CC4)c23)cc1	-36%	18µM*	2%	2%
O=C(O)/C=C\C(=O)NNC(=O)c1cc(-c2ccccc2)n[nH]1	22µM*	-4%	-5%	21%
COc1cccc(CNC(=O)c2c(OC)cc(=O)n3c2CCN(C(=O)C2CC24CCCC4)CC3)c1 (stereo not drawn)	.	-11%	.	.
O=C(Nc1ccccc1C(=O)N/N=C/c1ccco1)c1ccccc1	-7%	8%	-9%	?
Cc1cccc(C(=O)Nc2sc(C)c(-c3ccccc3)c2C#N)c1	-2%	-24%	-5%	1%
CCCC(=O)Nc1ccc(-c2csc(NNC(C)=O)n2)cc1	25µM*	29%	-7%	18%
OC(c1ccccc1)(c1nc(-c2cccc(C(F)(F)F)c2)cs1)C(F)(F)F (stereo not drawn)	.	-18%	1%	28µM*
CS(=O)(=O)N1CCC[C@@]2(CCN(C(=O)Nc3cccc(C#N)c3)C2)C1	.	-10%	0%	.
COc1ccc(NS(=O)(=O)c2c(F)cccc2F)cc1S(=O)(=O)N1CCOCC1	40µM*	37%	-9%	22%
Cc1cnnn1-c1ccc(C(=O)CCl)cc1	5.6µM*	?	-15%	20%
Cc1ccc(S(=O)(=O)Cc2ccc(C(=O)NCc3ccc4c(c3)OCO4)o2)cc1	25µM*	-20%	-1%	0%
COC/C=C/C1=CC2=CC(=O)C(C)(OC(=O)c3ccco3)C(=O)C2=CO1 (stereo not drawn)	3.2µM*	.	.	.
O=C(OCc1cc(Cl)ccc1OC(F)F)c1ccc([N+](=O)[O-])o1	13µM*	.	.	.
CN1C2CCC1/C(=C\c1ccccc1)C(=O)/C2=C\c1ccccc1	-7%	?	5%	-27%
COC(=O)c1ccccc1NC(=O)c1nc(S(=O)(=O)Cc2ccccc2)ncc1Cl	2.8µM*	32µM*	3%	0%
CCOC(=O)c1c(C)nn(-c2ccc(NC(=O)c3c(C)noc3C)cc2)c1C	15%	-54%	0%	5%
Cc1noc(C)c1C(=O)Nc1sc(C)c(-c2ccccc2)c1C#N	-1%	28µM*	1%	-7%
O=C(NC(=S)Nc1ccccc1N1CCCC1)c1ccco1	?	-9%	-12%	-19%
CCC1CN(C(=O)N2CCC(C(=O)NCCCc3ccccc3)CC2)c2cc(C)ccc2O1 (stereo not drawn)	-1%	?	-7%	.
Cc1ccc(CN2C(=O)N/C(=C\c3cccn3-c3cccc(C(=O)O)c3)C2=O)cc1	35µM*	-20%	-7%	-12%
COc1ccc(NC(=O)CN(C)CC(=O)Nc2sc3c(c2C(N)=O)CCC3)cc1	50µM*	-10%	-10%	-3%
SMILES	Sm TGR inh	FMDV antiviral	Tb PYK inh	RE007 growth inh
CC1=C(C(=O)Nc2ccc(C)cc2C)C(c2cccs2)n2nc(SCc3ccccc3Cl)nc2N1 (stereo not drawn)	7%	-27%	-3%	.
COCCNC(=O)CN1CCN(C(c2ccccc2)c2ccccc2)CC1	5%	.	3%	11%
CCn1c(=O)cc(SCC(=O)Nc2cccc(SC)c2)c2ccccc21	6%	20µM*	6%	4%
O=C(Cc1cccc2ccccc12)Nc1nnc(-c2cccc([N+](=O)[O-])c2)s1	-9%	2%	3%	-7%
Cc1ccc(-c2nn(-c3ccccc3)cc2/C=C(\C#N)c2cccc(C#N)c2)o1	50µM*	-2%	0%	-7%
CSc1ncc(CN2CCCC(C(=O)Nc3ccc(-c4ccco4)cc3)C2)cn1 (stereo not drawn)	18µM*	-13%	-15%	-1%
Cn1cc(C(=O)CCl)c2ccccc21	3.5µM*	22µM*	-7%	3%
O=c1[nH]c2cc3c(cc2cc1CN(Cc1nnnn1CC1CCCO1)C1CCCCC1)OCO3 (stereo not drawn)	?	5%	-12%	8%
CCOC(=O)c1ccccc1NC(=O)CSc1cn(CC(=O)N2CCCCC2)c2ccccc12	0%	-12%	-11%	.
Cc1ccc(S(=O)(=O)N/N=C/c2cc(Br)c(C)o2)cc1	0.1µM*	36%	2%	-24%
O=C1Nc2ccccc2/C1=N\N=C\C1=C(N2CCOCC2)C(=C\c2ccccc2)/CC1	45µM*	.	.	.
CC(=O)OCC1OC(Oc2cc(OC(C)=O)c3c(=O)cc(-c4ccc(OC(C)=O)cc4)oc3c2)[C@@H](OC(C)=O)C(OC(C)=O)C1OC(C)=O (stereo partly drawn)	.	4%	.	.
CCC(O)(CC)C(=O)NN(C(=O)CCl)c1ccccc1	22µM*	?	2%	17%
Cc1ccc(C(=O)[C@H](C)CN2CCCCC2)cc1	.	.	0%	.
CCOc1cc(/C=N/NC(=O)c2ccc(O)cc2)ccc1Oc1nc(Cl)ncc1F	11%	-25%	-13%	-9%
COCC(=O)Nc1cc(C(=O)N2CCN(C)C(c3ccccc3)C2)c2c(c1)nc(-c1ccncc1)n2C (stereo not drawn)	.	-7%	.	.
O=C(/C=C/c1ccco1)OCc1nnc(-c2ccc(Cl)cc2)o1	11µM*	19%	7%	-1%
Cc1ccc(C2C(C#N)=C(N)Oc3c2oc(CO)cc3=O)o1 (stereo not drawn)	40µM*	-5%	6%	-17%
Cc1cc(C)n(-c2cccc(C(=O)NCC3Cc4cc(Cl)cc(-c5cnccn5)c4O3)c2)n1 (stereo not drawn)	.	-18%	.	.
O=C(CC(C(=O)O)c1ccc(F)cc1)c1ccc(Cl)cc1 (stereo not drawn)	-8%	-8%	0%	-11%
CC1(C)CC(=O)c2c(oc3ccc(NS(=O)(=O)c4cccc5cccnc45)cc23)C1	12%	11µM*	10%	-1%
CCNC(=O)O/N=C1\CCCCC1c1ccc([N+](=O)[O-])cc1[N+](=O)[O-] (stereo not drawn)	13µM*	-16%	-3%	-11%
O=C1C(=O)c2ccccc2C(O)=C1CCCCl	?	28µM*	-14%	?
Cc1ccc(C(=O)Nc2nnc(CC(=O)N/N=C/c3ccc(O)c(O)c3)s2)cc1	45µM*	8%	4%	.
COC(=O)[C@@H]1CCCN1C(=O)c1c(OC)cc(=O)n2c1CCN(Cc1c(C)[nH]c3ccccc13)CC2	.	14%	.	.
SMILES	Sm TGR inh	FMDV antiviral	Tb PYK inh	RE007 growth inh
Cc1ccc(/C=C/C(=O)OCC(=O)NC(C)c2ccccc2)o1 (stereo not drawn)	35µM*	-3%	-12%	3%
O=C(NCc1ccc2c(c1)OCO2)c1nc(S(=O)(=O)Cc2ccccc2F)ncc1Cl	25µM*	22µM*	0%	2%
CC1(c2ccc(Cl)cc2)CC(C)(C)N(C(=O)c2cccc(F)c2)c2ccccc21 (stereo not drawn)	7%	-6%	6%	.
Cc1ccc(-n2c3c(cc(-c4nc(-c5ccc(Cl)cc5)cs4)c2=O)C(=O)CC(C)(C)C3)cc1C	7%	10%	-2%	.
Cc1nc2scc(-c3ccccc3)c2c(=O)n1N	0%[11.4 µM]	-9%	0%	1%
CCC(=O)Nc1ccc2nc(SCCOc3ccc(C)cc3)sc2c1	0%	4%	-2%	.
